# CHX counter = Cycloheximide Counterscreen for Small Molecule Inhibitors of Shiga Toxin | hit rate 12% among 300,000 | cell reporter, cycloheximide protein synthesis inhibition counterscreen | max response, % | AID 2314, 2010; in the data active = max response mostly above about 13%, no sharp cut-off; inactive = mostly below about 14%; note: read at 38.3 µM for the half of the compounds with a filed dose; 0% is about no effect
# Pf growth 96h = Primary qHTS for delayed death inhibitors of the malarial parasite plastid, 96 hour incubation; P. falciparum luciferase reporter growth, 96 h; hit rate 6.9% among 320,000; AID 504834, 2011; Potency, µM (top dose mostly 28.7 µM), inactives show at the top dose activity change, negative = inhibition, usual class: inhibitors; note: potency is the fitted concentration of half-maximal effect; % is set by controls: 0 for no effect and ±100 for the full control effect
#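 Two parasite generations (96 h, 37 C, 5% CO2) of compound exposure in infected erythrocytes (0.05% parasitemia, 2% hematocrit). Luciferase-reporter P. falciparum; decreased luminescence indicates inhibited growth, aimed at apicoplast-acting delayed death.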
# NS1 inh = qHTS Assay for Inhibitors of Influenza NS1 Protein Function | Potency, µM (highest dose often 46.1 µM), inactives show at the highest dose activity, positive = more growth | hit rate 0.4% among 270,000; calls by dose curve; note: potency is the fitted concentration of half-maximal effect; actives are rising curves; nearly all actives have a fitted effect of over 50% in size
#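 Recovery from NS1-induced slow growth read by OD600 in budding yeast switched to galactose assay medium (pH 6.0, -URA) at 1:100 dilution. Compound 23 nl per well; the matching strain lacking NS1 serves as control.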
# Pf growth 48h = Primary qHTS for delayed death inhibitors of the malarial parasite plastid, 48 hour incubation | Potency, µM (top dose mostly 28.7 µM), for inactives: top-dose activity change, negative = inhibition, usual class: inhibitors | AID 504832, 2011 | P. falciparum luciferase growth in erythrocytes, 48 h | hit rate 5.9% among 310,000; note: potency is the fitted concentration of half-maximal effect; % is set by controls: 0 for no effect and ±100 for the full control effect
#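 Erythrocytes infected with P. falciparum carrying an integrated firefly luciferase reporter (2% hematocrit, 0.1% parasitemia final) were exposed to compounds in RPMI 1640 with 0.5% Albumax at 37 C, 5% CO2. Growth inhibition was scored as reduced luminescence.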
# Shiga toxin inh = A qHTS for Small Molecule Inhibitors of Shiga Toxin; Vero cells, Shiga toxin protein synthesis inhibition reporter; inhibition, % at 38.7 µM; hit rate 9.2% among 290,000; AID 2315, 2010; in the data active = inhibition mostly above about 28%, no sharp cut-off; inactive = mostly below about 43%; note: 0% is about no effect
# Giardia FBPA inh = qHTS Assay for Inhibitors of Fructose-1,6-bisphosphate Aldolase from Giardia Lamblia; A8B2U2; purified Giardia FBPA; Potency, µM (doses to about 59.6 µM), for the others: top-dose activity, negative = inhibition, hits mostly inhibitors; hit rate 0.71% among 290,000; AID 2451, 2010; note: potency is the fitted concentration of half-maximal effect; % is set by controls: 0 for no effect and ±100 for the full control effect; nearly all actives have a fitted effect of over 55% in size
# Target sequence (A8B2U2 whole entry, looked up): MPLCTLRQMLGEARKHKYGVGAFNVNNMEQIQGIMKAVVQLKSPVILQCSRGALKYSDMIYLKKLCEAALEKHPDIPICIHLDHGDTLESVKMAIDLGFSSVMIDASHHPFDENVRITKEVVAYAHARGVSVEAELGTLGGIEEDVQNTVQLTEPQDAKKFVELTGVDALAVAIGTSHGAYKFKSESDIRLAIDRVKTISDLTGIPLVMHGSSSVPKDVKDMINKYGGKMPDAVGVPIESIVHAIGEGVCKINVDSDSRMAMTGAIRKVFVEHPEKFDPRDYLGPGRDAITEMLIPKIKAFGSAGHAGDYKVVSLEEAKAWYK
#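 Giardia FBPA (40 nM reagent) was preincubated 10 min at RT with compound (up to 57.5 uM final), then substrate plus GAPDH/TPI/NAD/arsenate coupling system with diaphorase/resazurin was added; resorufin fluorescence (525/598 nm) was read after 20 min.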
# Starred values were filed as active, the others as inactive; i = inactive; u = inconclusive; x = no result given; [ ] = remark or other dose. An excerpt weighted towards active compounds, which were near 21% of everything screened. Unless noted, calls come from the whole dose curve; as a rule, active = well fitted curve in the direction sought with a large enough effect; inconclusive = small, poorly fitted or top-dose-only effect, or another doubt; inactive = no such curve, though single readings can be large; an effect the other way counts as inactive or inconclusive.
SMILES,CHX counter,Pf growth 96h,NS1 inh,Pf growth 48h,Shiga toxin inh,Giardia FBPA inh
CCCN1CC=C2C(C#N)=C(N)C(C#N)(C#N)C(c3cccc(OC)c3OC)C2C1 (stereo unspecified),13,x,10%,u,-3,u
N/C(=N\OC(=O)Cc1ccc(-c2ccccc2)cc1)c1ccccn1,36*,-13%,4%,108%,72*,1%
Cc1ccc(OCc2cc(C(=O)N(C)CCc3ccccn3)no2)cn1,9,2%,-6%,1%,-1,x
O=C(Nc1cccc(-c2csc(Nc3ccccc3)n2)c1)c1cc([N+](=O)[O-])cc(C(F)(F)F)c1,18*,u,23%,u,27*,-2%
CN(C)CCSCCO,x,x,-4%,x,x,x
CCSCc1nnc(SCC(=O)Nc2nc(C)cs2)n1C,0,16%,-3%,-1%,-2,-5%
O=C(O)c1ccc(NC(=O)N2C[C@H]3C[C@@H](C2)c2cccc(=O)n2C3)cc1,-3,u,3%,3%,-8,2%
CCOc1ccccc1C1CC(=O)NC(SCC(=O)Nc2nccs2)=C1C#N (stereo unspecified),-3,u,-3%,x,-13,-11%
Cc1ccc(C(=O)Nc2cccnc2)cc1Cl,26*,10µM*,-56%,56%,41*,5%
CC1N/C(=C\C(=O)c2ccccc2)N(O)C1(C)C (stereo unspecified),37*,162%,4%,146%,76*,-11%
CC(CCc1ccccc1)NC(=O)c1cc2sccc2n1C (stereo unspecified),21*,34%,-20%,-6%,37,-17%
CC(C)CO/N=C1/C[C@@H](O)[C@@H](O)[C@@H]2[C@@H]3C(=O)N(Cc4ccccc4)C(=O)[C@H]3CC[C@@H]12,x,x,x,x,x,-1%[12.9 µM]
O=C(Nc1ccc(F)cc1F)c1cc2ccccc2oc1=O,20*,104%,17%,-1%,53*,4%
COc1ccc(S(=O)(=O)NCC2CCCN(Cc3ccc(O)cc3)C2)cc1 (stereo unspecified),-3,24%,1%,u,-3,3%
O=C(NCC1CCCN(Cc2ccccc2F)C1)c1cccc(C(F)(F)F)c1 (stereo unspecified),-2,12µM*,3%,-5%,9,2%
Cc1ccc(S(=O)(=O)Nc2cc3c4c(c2)CCC(=O)N4CCC3)cc1,x,-23%,x,-6%,x,x
O=c1[nH]nc(-c2ccc(F)cc2)cc1Cc1ccc(F)cc1,-2,0%,2%,1%,9,1%
Fc1ccc(/C=N/N2CCN(Cc3ccccc3)CC2)cc1,20*,9.3µM*,8%,19%,62*,1%
CCNc1ncc2nc(-c3cccs3)c(=O)n(CCC#N)c2n1,x,x,x,x,x,-16%
O=C(CCn1c(=S)[nH]c2cc3c(cc2c1=O)OCO3)NCc1ccccc1Cl,-1,u,-3%,1%,-6,x
O=S1(=O)N=C(N/N=C/c2ccccn2)c2ccccc21,-1,u,1%,u,-14,u
O=C(NCCCn1ccnc1)c1cccc(Br)c1,-4,14%,5%,17%,-6,3%
CCCCC[C@H]1CN(C2CCCCC2)C(=O)[C@@H]1CC(=O)NCc1ccccc1,-3,-11%,-49%,27%,-4,4%
Cc1ccc2[nH]c3c(c2c1)CCc1cn[nH]c1-3,25*,23%,-30%,u,28*,u
O=C(NNC(=S)Nc1ccccc1Cl)c1ccccc1Br,49*,41%,9%,278%,74*,-7%
SMILES,CHX counter,Pf growth 96h,NS1 inh,Pf growth 48h,Shiga toxin inh,Giardia FBPA inh
CCn1nnnc1SCC(=O)Nc1ccc(OC)cc1,13,15µM*,8%,24%,34*,-1%
CNC(=S)N1CCN(c2nc(-c3ccc(F)cc3)cs2)CC1,13*,17%,19%,6%,20,0%
Cc1cc2oc(=O)cc(CN3CCN(Cc4ccccc4)CC3)c2cc1O,13,u,5%,9.3µM*,-4,12%
COc1ccc(C/C(N)=N/OC(=O)Cc2ccc(OC)c(OC)c2)cc1,1,0%,-33%,-7%,24,2%
CSCC[C@H](NC(=O)[C@H](CCCNC(=N)N)NC(=O)[C@H](Cc1ccc(O)cc1)NC(=O)[C@@H]1CCCN1C(=O)CNC(=O)[C@H](CCC(=O)O)NC(=O)[C@H](CC(=O)O)NC(=O)[C@H](CCCCN)NC(=O)[C@H](CCCCN)NC(=O)[C@H](CCC(=O)O)NC(=O)[C@H](C)N)C(=O)N[C@@H](CCC(=O)O)C(=O)N[C@@H](Cc1cnc[nH]1)C(=O)N[C@@H](Cc1ccccc1)C(=O)N[C@@H](CCCNC(=N)N)C(=O)N[C@@H](Cc1c[nH]c2ccccc12)C(=O)NCC(=O)N[C@@H](CO)C(=O)N1CCC[C@H]1C(=O)N1CCC[C@H]1C(=O)N[C@@H](CCCCN)C(=O)N[C@@H](CC(=O)O)C(=O)O,1,x,x,x,-12,-1%
COC(=O)C1=C(c2cccc(OCc3ccccc3)c2)C[C@@H]2CC[C@H]1N2C(=O)NCc1ccccc1C(F)(F)F,x,u,x,4.1µM*,x,x
CCC(=O)Nc1ccc(C(=O)OCc2ccccc2Cl)cc1,33*,44%,-201%,x,18,16%
CC(=O)Nc1ccc(OC(=O)N(C)c2ccc(C)cc2)cc1,-3,9.3µM*,-22%,u,2,5%
O=C(NCCCN1CCOCC1)C1CCN(S(=O)(=O)c2cccc(C(F)(F)F)c2)CC1,x,68%,x,3%,x,x
O=C(NC1CCCC1)C1CCN(C(=O)c2cc(Cl)ccc2Cl)CC1,-6,3%,-6%,18%,-7,-5%
C=CCNC(=O)CN1CCN(C(c2ccccc2)c2ccccc2)CC1,-2,13µM*,-9%,u,-9,u
O=C(CN(c1cccc(Cl)c1)S(=O)(=O)c1ccc(Cl)cc1)N1CCc2ccccc2C1,10,62%,u,12µM*,4,-6%
Cc1ccc(CC2SC(N=C(N)N)=NC2=O)cc1 (stereo unspecified),-4,4%,18%,0%,23,-8%
COC(=O)C1=C(c2ccc(C(C)=O)cc2)C[C@@H]2CC[C@H]1N2C(=O)NCc1ccc2c(c1)OCO2,x,3.3µM*,x,12µM*,x,x
CN(C)CS/C(N)=N/[C@H](O)C(Cl)(Cl)Cl,x,x,1%,x,x,x
O=C(c1cccc(S(=O)(=O)Nc2cccc(C(F)(F)F)c2)c1)N1CCCCC1,0,18%,-8%,5%,-7,1%
O=C(COC(=O)c1cccnc1Cl)Nc1ccc2c(c1)OCCO2,49*,29%,2%,26%,115*,1%
C[C@@H]1C(=O)O[C@@H]2C[C@]34[C@H]5C[C@@H](C(C)(C)C)[C@@]36[C@@H](OC(=O)[C@@H]6O)O[C@@]4(C(=O)O5)[C@@]12O,x,x,x,x,x,2%[21.7 µM]
Cc1nnc(SCC(=O)N(C)C2CCCCC2)s1,11*,-3%,5%,46%,34,-2%
COc1ccc(OC)c(-c2cc(-c3cccnc3)nc(N)c2C#N)c1,-1,9.3µM*,0%,u,21,-9%
S=C(Nc1ccc2c(c1)Cc1ccccc1-2)Nc1ccc2c(c1)Cc1ccccc1-2,x,x,0%,x,x,x
CCN1CCN(c2cc(C)c3cc(NC(=O)c4cccc(OC)c4)ccc3n2)CC1,31*,2.1µM*,1%,u,39*,2%
Nc1nc(N)c2ncc(C(=O)CCc3ccccc3)nc2n1,-3,-4%,-2%,0%,-11,-11%
COC(=O)C1=C(c2ccc(F)cc2OCc2ccccc2)C[C@@H]2CC[C@H]1N2C(=O)NCCc1ccc(F)cc1,x,u,x,12µM*,x,x
